The supplement of paper PMC12819154, “High-throughput peptide-centric local stability assay extends protein–ligand identification to membrane proteins, tissues and bacteria” (Nature Structural & Molecular Biology, 2025)

compound: CN[C@@H]1C[C@H]2O[C@@](C)([C@@H]1OC)n1c3ccccc3c3c4c(c5c6ccccc6n2c5c31)C(=O)NC4 [staurosporine]; test: log2 fold change of tryptic peptide abundance, ligand vs vehicle (limited proteolysis) (log2 ratio); higher = more trypsin-susceptible (destabilized); conditions: ligand concentration: 20 uM; sample: mouse liver crude lysate; replicate design: treated separately

Sequence of UniProt P12367 (P12367 whole entry): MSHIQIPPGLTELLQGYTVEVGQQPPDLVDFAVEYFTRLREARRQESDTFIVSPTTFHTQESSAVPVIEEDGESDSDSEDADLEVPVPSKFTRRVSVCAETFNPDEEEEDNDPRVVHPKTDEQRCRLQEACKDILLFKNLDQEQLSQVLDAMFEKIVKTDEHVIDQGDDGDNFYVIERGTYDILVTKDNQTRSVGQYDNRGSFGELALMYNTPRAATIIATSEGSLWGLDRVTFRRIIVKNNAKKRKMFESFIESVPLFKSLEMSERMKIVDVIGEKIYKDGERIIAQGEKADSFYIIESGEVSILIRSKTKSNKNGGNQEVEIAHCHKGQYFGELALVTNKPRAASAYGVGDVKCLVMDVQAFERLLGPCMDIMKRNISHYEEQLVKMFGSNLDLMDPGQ
Sequence of UniProt Q8BHC4 (Q8BHC4 whole entry): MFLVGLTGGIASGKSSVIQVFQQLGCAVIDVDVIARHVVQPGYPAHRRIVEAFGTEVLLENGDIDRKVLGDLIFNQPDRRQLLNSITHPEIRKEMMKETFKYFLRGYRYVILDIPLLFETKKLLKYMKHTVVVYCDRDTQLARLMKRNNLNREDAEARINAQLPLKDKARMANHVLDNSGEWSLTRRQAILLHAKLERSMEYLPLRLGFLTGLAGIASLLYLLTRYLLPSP
Sequence of UniProt O55047 (O55047 whole entry): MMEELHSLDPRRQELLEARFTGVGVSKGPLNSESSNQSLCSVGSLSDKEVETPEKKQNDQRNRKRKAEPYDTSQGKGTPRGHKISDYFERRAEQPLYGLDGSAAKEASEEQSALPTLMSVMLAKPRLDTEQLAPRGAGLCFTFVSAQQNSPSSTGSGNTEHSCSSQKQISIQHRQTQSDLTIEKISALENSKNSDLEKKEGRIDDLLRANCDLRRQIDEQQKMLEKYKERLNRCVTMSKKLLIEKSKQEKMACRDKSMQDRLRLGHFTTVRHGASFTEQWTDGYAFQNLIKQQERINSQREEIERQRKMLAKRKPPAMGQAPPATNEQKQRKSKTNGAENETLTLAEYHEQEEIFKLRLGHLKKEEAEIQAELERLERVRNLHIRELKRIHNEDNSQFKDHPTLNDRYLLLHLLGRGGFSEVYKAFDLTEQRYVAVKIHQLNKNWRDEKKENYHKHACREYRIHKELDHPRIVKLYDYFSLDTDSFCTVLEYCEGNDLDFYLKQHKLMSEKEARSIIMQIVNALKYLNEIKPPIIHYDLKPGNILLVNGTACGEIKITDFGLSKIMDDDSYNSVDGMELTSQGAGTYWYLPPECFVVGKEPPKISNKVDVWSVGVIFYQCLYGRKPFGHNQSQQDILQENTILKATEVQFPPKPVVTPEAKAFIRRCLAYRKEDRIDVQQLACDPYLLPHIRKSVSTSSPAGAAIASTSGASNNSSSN
Sequence of UniProt Q9CQU3 (Q9CQU3 whole entry): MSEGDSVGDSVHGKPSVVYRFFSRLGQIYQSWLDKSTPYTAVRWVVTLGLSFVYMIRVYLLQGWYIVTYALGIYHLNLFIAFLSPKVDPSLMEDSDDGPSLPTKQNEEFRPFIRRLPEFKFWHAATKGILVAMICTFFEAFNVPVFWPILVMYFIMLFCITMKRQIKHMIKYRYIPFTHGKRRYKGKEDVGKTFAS
Sequence of UniProt Q99JP0 (Q99JP0 whole entry): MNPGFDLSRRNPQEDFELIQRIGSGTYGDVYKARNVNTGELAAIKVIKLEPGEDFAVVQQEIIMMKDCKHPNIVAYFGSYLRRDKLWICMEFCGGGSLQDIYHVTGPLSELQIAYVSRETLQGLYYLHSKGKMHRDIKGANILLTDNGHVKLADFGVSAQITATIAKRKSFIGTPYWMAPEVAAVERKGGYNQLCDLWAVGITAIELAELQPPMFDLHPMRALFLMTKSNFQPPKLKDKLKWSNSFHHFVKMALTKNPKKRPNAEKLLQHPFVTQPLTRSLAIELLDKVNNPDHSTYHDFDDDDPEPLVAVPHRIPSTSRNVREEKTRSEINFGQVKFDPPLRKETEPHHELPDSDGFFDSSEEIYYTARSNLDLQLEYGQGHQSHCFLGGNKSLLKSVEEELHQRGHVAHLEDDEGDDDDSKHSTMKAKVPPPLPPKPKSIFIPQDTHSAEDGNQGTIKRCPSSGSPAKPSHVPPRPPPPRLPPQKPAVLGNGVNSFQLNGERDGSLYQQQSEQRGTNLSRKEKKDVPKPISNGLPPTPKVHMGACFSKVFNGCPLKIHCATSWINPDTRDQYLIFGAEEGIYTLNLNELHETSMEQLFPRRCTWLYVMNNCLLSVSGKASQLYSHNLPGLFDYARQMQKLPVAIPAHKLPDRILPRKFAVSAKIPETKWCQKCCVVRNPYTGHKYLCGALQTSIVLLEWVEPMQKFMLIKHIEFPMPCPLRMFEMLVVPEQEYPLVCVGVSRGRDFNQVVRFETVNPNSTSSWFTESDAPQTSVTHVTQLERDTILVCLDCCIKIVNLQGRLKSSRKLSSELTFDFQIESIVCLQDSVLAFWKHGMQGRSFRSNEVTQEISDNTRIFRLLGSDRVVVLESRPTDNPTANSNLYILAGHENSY
Sequence of UniProt Q68FL6 (Q68FL6 whole entry): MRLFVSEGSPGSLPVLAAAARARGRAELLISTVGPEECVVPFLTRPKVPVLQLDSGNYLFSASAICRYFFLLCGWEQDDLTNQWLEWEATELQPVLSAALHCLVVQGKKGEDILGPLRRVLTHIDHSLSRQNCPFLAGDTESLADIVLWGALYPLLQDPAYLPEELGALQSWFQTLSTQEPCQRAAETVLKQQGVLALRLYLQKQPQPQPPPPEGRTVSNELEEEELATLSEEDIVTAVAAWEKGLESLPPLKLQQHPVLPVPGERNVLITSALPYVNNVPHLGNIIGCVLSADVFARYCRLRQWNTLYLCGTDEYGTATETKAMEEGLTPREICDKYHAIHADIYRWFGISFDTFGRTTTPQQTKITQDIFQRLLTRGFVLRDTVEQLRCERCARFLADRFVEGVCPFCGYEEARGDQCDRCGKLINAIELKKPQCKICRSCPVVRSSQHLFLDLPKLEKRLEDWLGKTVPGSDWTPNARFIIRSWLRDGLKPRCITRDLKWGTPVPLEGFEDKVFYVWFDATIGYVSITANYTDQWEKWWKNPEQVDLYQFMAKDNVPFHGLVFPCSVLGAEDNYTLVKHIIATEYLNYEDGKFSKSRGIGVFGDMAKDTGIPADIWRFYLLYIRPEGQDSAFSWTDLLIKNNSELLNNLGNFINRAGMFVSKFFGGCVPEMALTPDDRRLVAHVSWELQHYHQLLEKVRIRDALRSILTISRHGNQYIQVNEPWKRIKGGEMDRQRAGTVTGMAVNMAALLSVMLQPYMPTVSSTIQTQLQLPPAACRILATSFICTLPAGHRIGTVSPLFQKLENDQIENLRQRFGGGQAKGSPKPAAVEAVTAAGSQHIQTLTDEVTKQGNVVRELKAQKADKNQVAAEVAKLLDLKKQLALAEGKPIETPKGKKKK
Sequence of UniProt Q8VI63 (Q8VI63 whole entry): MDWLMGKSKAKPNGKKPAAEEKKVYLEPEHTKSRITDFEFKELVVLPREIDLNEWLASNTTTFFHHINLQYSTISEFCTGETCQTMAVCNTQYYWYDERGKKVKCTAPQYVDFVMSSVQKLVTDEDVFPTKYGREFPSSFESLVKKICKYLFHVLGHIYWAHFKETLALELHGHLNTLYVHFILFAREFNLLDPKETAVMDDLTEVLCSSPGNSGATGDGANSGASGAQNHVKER
Sequence of UniProt Q62120 (Q62120 whole entry): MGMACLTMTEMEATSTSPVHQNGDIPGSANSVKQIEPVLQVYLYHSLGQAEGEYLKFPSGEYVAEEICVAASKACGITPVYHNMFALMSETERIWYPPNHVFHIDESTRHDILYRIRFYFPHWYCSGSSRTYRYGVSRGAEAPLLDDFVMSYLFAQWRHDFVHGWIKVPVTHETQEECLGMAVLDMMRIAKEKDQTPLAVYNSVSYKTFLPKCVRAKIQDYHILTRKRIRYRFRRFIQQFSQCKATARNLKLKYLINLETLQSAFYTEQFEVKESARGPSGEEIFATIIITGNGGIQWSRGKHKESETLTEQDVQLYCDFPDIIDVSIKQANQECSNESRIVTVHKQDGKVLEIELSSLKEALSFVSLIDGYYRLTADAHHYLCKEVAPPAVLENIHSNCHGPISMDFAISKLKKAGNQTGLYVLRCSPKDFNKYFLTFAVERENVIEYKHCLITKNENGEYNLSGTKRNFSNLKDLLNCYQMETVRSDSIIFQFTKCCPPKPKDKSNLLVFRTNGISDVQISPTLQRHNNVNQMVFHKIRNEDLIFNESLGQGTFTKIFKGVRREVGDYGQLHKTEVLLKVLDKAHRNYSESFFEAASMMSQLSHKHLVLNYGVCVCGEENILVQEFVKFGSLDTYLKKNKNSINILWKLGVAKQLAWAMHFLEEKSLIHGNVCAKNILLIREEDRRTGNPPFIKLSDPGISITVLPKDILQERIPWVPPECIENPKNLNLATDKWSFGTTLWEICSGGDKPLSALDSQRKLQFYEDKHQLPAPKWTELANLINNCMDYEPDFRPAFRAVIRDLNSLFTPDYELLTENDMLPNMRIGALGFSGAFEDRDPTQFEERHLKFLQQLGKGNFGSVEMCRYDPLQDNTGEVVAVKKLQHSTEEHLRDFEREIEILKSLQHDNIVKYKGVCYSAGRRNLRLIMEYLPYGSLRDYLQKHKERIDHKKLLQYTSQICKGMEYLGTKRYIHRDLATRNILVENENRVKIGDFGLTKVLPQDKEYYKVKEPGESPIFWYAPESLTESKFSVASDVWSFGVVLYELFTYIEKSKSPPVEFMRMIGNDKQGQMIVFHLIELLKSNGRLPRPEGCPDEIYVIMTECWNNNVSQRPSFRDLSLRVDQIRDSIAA
Sequence of UniProt O54909 (O54909 whole entry): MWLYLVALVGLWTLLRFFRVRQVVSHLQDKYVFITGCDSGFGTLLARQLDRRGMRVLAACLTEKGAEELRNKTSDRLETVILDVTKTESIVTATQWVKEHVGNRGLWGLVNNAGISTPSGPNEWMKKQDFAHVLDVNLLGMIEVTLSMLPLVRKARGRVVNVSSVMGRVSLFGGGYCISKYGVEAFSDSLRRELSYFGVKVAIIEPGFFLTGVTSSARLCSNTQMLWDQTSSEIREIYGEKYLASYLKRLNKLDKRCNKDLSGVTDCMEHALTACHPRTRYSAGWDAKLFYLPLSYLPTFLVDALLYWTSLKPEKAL

Row | Target | log2 fold change
1 | UniProt O70503 (peptide sequence: IQKPTLDKPSAETFVK, peptide start residue: 242) | 0.192
2 | UniProt P13516 (peptide sequence: TVPLHLEEDIRPEMK, peptide start residue: 33) | 0.245
3 | UniProt P22907 (peptide sequence: ELENALEKNEVDLVVHSLK, peptide start residue: 80) | -0.802
4 | UniProt Q9CQU3 (peptide sequence: YIPFTHGK, peptide start residue: 174) | 0.278
5 | UniProt Q9D2C7 (peptide sequence: MNIFDRK, peptide start residue: 1) | 0.348
6 | UniProt Q9D6M3 (peptide sequence: LAANDFFR, peptide start residue: 84) | 0.616
7 | UniProt A2A974 (peptide sequence: SLSDKDLR, peptide start residue: 303) | 0.2
8 | UniProt O54909 (peptide sequence: YLASYLKR, peptide start residue: 242) | -1.31
9 | UniProt Q99JP0 (peptide sequence: NVNTGELAAIK, peptide start residue: 35) | -1.82
10 | UniProt Q9D0I9 (peptide sequence: GFDILGIKPVQR, peptide start residue: 648) | 0.372
11 | UniProt Q03963 (peptide sequence: DLKPGNIFLVDER, peptide start residue: 376) | -1.55
12 | UniProt Q8C878 (peptide sequence: LPEHCIEYVR, peptide start residue: 245) | 0.505
13 | UniProt Q8C050 (peptide sequence: VLGTGAYGK, peptide start residue: 53) | -1.37
14 | UniProt Q3TWW8 (peptide sequence: CSWQDLKDFMR, peptide start residue: 121) | 1.07
15 | UniProt Q8BHC4 (peptide sequence: HVVQPGYPAHR, peptide start residue: 37) | 0.384
16 | UniProt P47754 (peptide sequence: TSVETALR, peptide start residue: 122) | -0.836
17 | UniProt Q9WUN2 (peptide sequence: VFNNISFLRPVDVQMR, peptide start residue: 39) | -2.34
18 | UniProt Q9WTK7 (peptide sequence: SMTVVPYLEDLHGR, peptide start residue: 334) | 1.41
19 | UniProt Q9CQE7 (peptide sequence: QFDAYPK, peptide start residue: 9) | 0.366

Row | Target | log2 fold change
20 | UniProt P20444 (peptide sequence: LGCGPEGER, peptide start residue: 581) | -2.63
21 | UniProt Q6PGL7 (peptide sequence: RPTSFADELAAR, peptide start residue: 281) | -0.483
22 | UniProt Q61578 (peptide sequence: NVINTFTQTAR, peptide start residue: 94) | 0.834
23 | UniProt O55047 (peptide sequence: YLLLHLLGR, peptide start residue: 408) | -1.75
24 | UniProt Q61136 (peptide sequence: LNDADPDDKFHCLR, peptide start residue: 739) | -1.19
25 | UniProt P62717 (peptide sequence: AHSIQIMK, peptide start residue: 121) | 0.267
26 | UniProt P12367 (peptide sequence: IVDVIGEK, peptide start residue: 270) | 0.593
27 | UniProt Q8VI63 (peptide sequence: ITDFEFK, peptide start residue: 35) | 0.579
28 | UniProt Q9EQ20 (peptide sequence: YQQLIKENLKEIAR, peptide start residue: 108) | -0.315
29 | UniProt P70451 (peptide sequence: NCLVGENNTLK, peptide start residue: 690) | -2
30 | UniProt P12710 (peptide sequence: DIKGVSEIVHEGK, peptide start residue: 34) | 0.719
31 | UniProt P14685 (peptide sequence: ISLADIAQK, peptide start residue: 413) | -0.355
32 | UniProt Q66GT5 (peptide sequence: IDHTVLLGALPLK, peptide start residue: 41) | 0.379
33 | UniProt Q62120 (peptide sequence: VLPQDKEYYK, peptide start residue: 1000) | -1.02
34 | UniProt Q9JHU4 (peptide sequence: SNLPDNLK, peptide start residue: 2024) | 0.261
35 | UniProt P31532 (peptide sequence: KYFQGLLNR, peptide start residue: 81) | 0.505
36 | UniProt Q99J56 (peptide sequence: GGVSGFGVPPASMR, peptide start residue: 215) | 0.327
37 | UniProt P41241 (peptide sequence: GSLVDYLR, peptide start residue: 272) | -1.06
38 | UniProt Q68FL6 (peptide sequence: GIGVFGDMAK, peptide start residue: 601) | 0.564
